Columns and labels:
Assay type in all cases: functional
[1] = target: Solute carrier family 2, facilitated glucose transporter member 1 (Homo sapiens) (UniProt P11166); assay: ST_JUDE_LEISH: Cytotoxicity at 2uM final concentration against transgenic Leishmania Mexicana promastigotes LmGLUT1 that are glucose transport deficient and complemented with the human glucose transporter GLUT1. Activity is measured by DNA content using SYBR green in vitro
[2] = target: Hexose transporter 1 (Plasmodium falciparum) (UniProt O97467); assay: ST_JUDE_LEISH: Cytotoxicity at 2uM final concentration against transgenic Leishmania Mexicana promastigotes LmPfHT that are glucose transport deficient and complemented with the Plasmodium falciparum hexose transporter. Activity is measured by DNA content using SYBR green in vitro
[3] = target: Glucose transporter (Leishmania mexicana) (UniProt O61059); assay: ST_JUDE_LEISH: Cytotoxicity at 2uM final concentration against transgenic Leishmania Mexicana promastigotes LmGT2 that are glucose transport deficient and complemented with the L. Mexicana glucose transporter 2. Activity is measured by DNA content using SYBR green in vitro

Chain of Solute carrier family 2, facilitated glucose transporter member 1 (Homo sapiens) (P11166 whole entry): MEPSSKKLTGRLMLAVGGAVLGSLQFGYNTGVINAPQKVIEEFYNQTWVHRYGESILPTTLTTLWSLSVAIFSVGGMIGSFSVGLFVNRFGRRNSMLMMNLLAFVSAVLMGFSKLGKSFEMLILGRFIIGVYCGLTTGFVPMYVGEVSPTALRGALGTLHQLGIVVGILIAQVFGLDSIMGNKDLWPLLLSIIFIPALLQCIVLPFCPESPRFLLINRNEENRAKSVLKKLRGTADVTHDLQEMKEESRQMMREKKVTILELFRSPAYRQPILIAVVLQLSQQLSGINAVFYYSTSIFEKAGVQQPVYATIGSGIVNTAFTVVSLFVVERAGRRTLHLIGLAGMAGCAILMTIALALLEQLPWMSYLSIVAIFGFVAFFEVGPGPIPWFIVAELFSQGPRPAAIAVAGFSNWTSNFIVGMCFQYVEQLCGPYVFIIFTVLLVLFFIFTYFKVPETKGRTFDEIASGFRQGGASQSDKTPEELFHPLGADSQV

CC(=O)Nc1ccc(C(=O)Nc2ccc(-c3cccc(-c4nc5cc(F)ccc5[nH]4)c3)cc2)cn1
inhibition [1]: 0.13%
inhibition [2]: 1.66%
inhibition [3]: -4.38%

CCCCCN1CCC(NS(=O)(=O)c2cccc(C(=O)Nc3ccc(C(F)(F)F)cc3)c2)C1 (stereo unspecified)
inhibition [1]: 1.64%
inhibition [2]: 1.94%
inhibition [3]: 1.9%

CCC(C)NS(=O)(=O)c1ccc2nc(Nc3ccc(C)cc3)n(C3CCCCC3C)c2c1 (stereo unspecified)
inhibition [1]: 4.96%
inhibition [2]: 3.92%
inhibition [3]: 2.03%

O=C(C=Cc1cn(-c2ccccc2)nc1-c1cccs1)N1CCN(c2ccncc2)CC1
inhibition [1]: 1.81%
inhibition [2]: 0.46%
inhibition [3]: -3.76%

COc1ccc(CNCCCCCNCc2ccc(Cl)c(Cl)c2)cc1Cl
inhibition [1]: 3.98%
inhibition [2]: 3.58%
inhibition [3]: 1.38%

CC(C)N(Cc1cnc(N)c(C#N)n1)c1ccc(Cl)c(Cl)c1
inhibition [1]: 3.62%
inhibition [2]: 2.68%
inhibition [3]: 2.67%

Cc1nc(N)nc(N)c1-c1ccc2ccccc2c1
inhibition [1]: -1.96%
inhibition [2]: -1.02%
inhibition [3]: -2.1%

CS(=O)(=O)N(c1ccccc1)c1cc(C(=O)N[C@@H](Cc2ccccc2)[C@H](O)CNC2CC2)cc(N2CCCC2=O)c1
inhibition [1]: 4.45%
inhibition [2]: 5.62%
inhibition [3]: 4.38%

O=C(Nc1ccc(-c2ccc(-c3nc4cc(C(F)(F)F)ccc4[nH]3)s2)cc1)c1c[nH]cn1
inhibition [1]: 3.09%
inhibition [2]: 7.24%
inhibition [3]: 8.27%

CCOc1ccc2c(=NN=Cc3cccc(OC)c3)cc(C)[nH]c2c1
inhibition [1]: -0.74%
inhibition [2]: -0.19%
inhibition [3]: -0.12%

Cc1cccc2nc(-c3ccc(-c4ccc(CN5CCC(CO)CC5)cc4)s3)[nH]c12
inhibition [1]: 3.72%
inhibition [2]: 2.43%
inhibition [3]: 0.87%

CCCCN1Cc2c(n(CC(=O)Nc3ccccc3)c3cc(-c4ccccc4)nn3c2=O)C1=O
inhibition [1]: 1.25%
inhibition [2]: 1.92%
inhibition [3]: 1.8%

CCCCNCc1ccc(-c2nc(CN(C(=O)Nc3cc([N+](=O)[O-])ccc3F)C3Cc4ccccc4C3)cs2)cc1
inhibition [1]: 6.86%
inhibition [2]: 8.03%
inhibition [3]: 4.78%

FC(F)(F)c1ccc2[nH]c(-c3cccc(-c4ccc(CNCC5CCCO5)cc4)c3)nc2c1 (stereo unspecified)
inhibition [1]: 11.3%
inhibition [2]: 8.39%
inhibition [3]: 6.46%

Nc1c2c(nc3ccc(Oc4ccc(Br)cc4Br)cc13)CCCC2
inhibition [1]: 81.2%
inhibition [2]: 84.6%
inhibition [3]: 57.4%

COc1cccc(C2(c3cccc(OC)c3)N=C(N)N(CCCc3ccccc3)C2=O)c1
inhibition [1]: -0.49%
inhibition [2]: -0.23%
inhibition [3]: -2.44%

Fc1cccc(COc2ccc(-n3ccc4c(NCCCn5ccnc5)ncnc43)cc2Cl)n1
inhibition [1]: 1.74%
inhibition [2]: 2.45%
inhibition [3]: 1.59%

Source: ChEMBL document CHEMBL3433997, “St. Jude Leishmania screening dataset” (2016)
